High-throughput results: PubChem, several laboratories
An excerpt weighted towards active compounds, which were near 2.9% of everything screened.
Rtt109 HAT inh: inhibitors of C. albicans Rtt109/Vps75 HAT, primary screen, biochemical, ThioGlo CoA-SH fluorescence, plate reader; purified Rtt109/Vps75, 4 h; inhibition, % at 34.9 µM; 330,000 tested, 0.16% active;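 active = inhibition of at least 50% in every replicate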
Target sequence (Q5AAJ8 whole entry, looked up): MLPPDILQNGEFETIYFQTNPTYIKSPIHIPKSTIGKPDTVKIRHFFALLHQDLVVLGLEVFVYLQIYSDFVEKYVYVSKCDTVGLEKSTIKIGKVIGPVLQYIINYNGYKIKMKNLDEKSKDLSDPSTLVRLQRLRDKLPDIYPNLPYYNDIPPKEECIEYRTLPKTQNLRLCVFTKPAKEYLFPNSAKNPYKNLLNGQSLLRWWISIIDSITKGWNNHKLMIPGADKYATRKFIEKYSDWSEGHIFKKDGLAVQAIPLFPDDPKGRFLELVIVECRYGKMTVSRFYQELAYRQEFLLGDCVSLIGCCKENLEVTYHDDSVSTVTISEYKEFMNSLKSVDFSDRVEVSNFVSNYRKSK
sPLA2-III inh: human group III sPLA2 inhibitors, primary screen, biochemical, QFRET, BODIPY PC-A2 liposome substrate; 370,000 tested, 0.56% active; AID 743126, 2013; QFRET BODIPY PC-A2 liposome hydrolysis, fluorescence; inhibition, % at 12.2 µM;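 active = inhibition above mean plus 3 SD of compounds lying within the high and low control bounds, cut at about 19% in these data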
DAGLB inh: DAGLB lipase inhibitors, primary screen, biochemical, fluorescence, HTS; Diacylglycerol lipase-beta (Homo sapiens), Q8NCG7; HEK293T DAGLB membrane lysate, EnzChek fluorogenic substrate; inhibition, % at 5.17 µM; 340,000 tested, 0.059% active; in the data active = inhibition above about 34%
Myeloid diff MLP: induction of myeloid progenitor differentiation, primary screen, cell-based, flow cytometry, MLPCN library. calls only at 10 µM. 360,000 tested, 1% active. ER-HoxA9 myeloid progenitors, lysozyme-GFP differentiation;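 active = normalized GFP-positive differentiation at or above the plate's own cutoff, the solvent-only control mean plus 3 SD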;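 note: cells exposed to compound for four days before flow analysis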
Cardio protect: cardioprotection against H2O2-induced cell death, primary screen, uHTS, H9c2 cells, ATPLite luminescence; H9c2 cardiomyocytes, H2O2 injury protection, 2 h; protection from H2O2 cell death, % at 20 µM; 360,000 tested, 0.63% active; AID 588492, 2011;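 active = compounds giving at least 50% protection of heart cells from peroxide-induced death in the single-dose screen, raw or plate-pattern-corrected value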
ABHD5 PLIN5 PPI: ABHD5-PLIN5 interaction inhibitors, primary screen, cell lysate, split luciferase complementation, luminescence | Split G. princeps luciferase complementation, 4 h | inhibition, % at 4 µM | AID 602281, 2012 | 360,000 tested, 0.78% active;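 active = inhibition above the mean inhibition across every tested compound plus 3 SD, cut at about 22% in these data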
sPLA2 confirm: human group III sPLA2 inhibitors, confirmation, biochemical, QFRET, triplicate | shares compounds with sPLA2-III inh | 2,000 tested, 34% active | inhibition, % at 12.2 µM | recombinant hGIII-sPLA2, BODIPY PC-A2 QFRET fluorescence;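 active = mean inhibition across triplicates above the hit cutoff set in the earlier primary screen, cut at about 19% in these data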
535nm interf: 535nm fluorescence optical interference, confirmation, artefact control for HGIII-sPLA2 inhibitor project, biochemical, QFRET | AID 743282, 2014 | BODIPY FL product fluorescence interference | shares compounds with sPLA2-III inh | inhibition, % at 12.2 µM | 2,000 tested, 8.5% active;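 active = average inhibition above the solvent-only control mean plus 3 SD, cut at about 6% in these data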
Of the large screens only hits and unclear results are named; the others gave an inactive call (follow-up assays come after a bar, where shown).

COc1ccc([N+](=O)[O-])cc1NS(=O)(=O)c1cccc(C(=O)NCCCN2CCCC2=O)c1	none
O=C(CCC(=O)c1cccs1)OCC(=O)N1CCN(S(=O)(=O)c2ccccc2)CC1	none
CC1CCCCC1NC(=O)CCn1c(=S)[nH]c2ccccc2c1=O (stereo unspecified)	sPLA2-III inh 21.0 (no result: Rtt109 HAT inh) | sPLA2 confirm 19.5 | 535nm interf inactive
CCOn1c(=O)c(-c2ccc(F)cc2)[n+]([O-])c2ccccc21	none
Cc1ccccc1N1CCN(S(=O)(=O)c2ccc3oc(=O)ccc3c2)CC1	none
CCOc1ccc(NC(=O)Cn2ncc3ccccc32)cc1	none
C=CCn1c(-c2ccco2)n[nH]c1=S	sPLA2-III inh 21 | sPLA2 confirm inactive | 535nm interf inactive
Cc1c(NC(=S)N/N=C/c2ccc(Br)cc2)c(=O)n(-c2ccccc2)n1C	sPLA2-III inh 20 | sPLA2 confirm 20 | 535nm interf inactive
COC(=O)[C@]12C[C@H](CC(=O)N3CCN(C(=O)C4CC4)CC3)C(=O)N(Cc3ccco3)C1=C[C@H](C(C)C)O[C@@H]2C1CC1	sPLA2-III inh 19.6 (no result: Rtt109 HAT inh, DAGLB inh, Myeloid diff MLP, Cardio protect, ABHD5 PLIN5 PPI) | sPLA2 confirm inactive | 535nm interf inactive
NC(c1csc(NC(=O)c2cccc(OC(F)(F)F)c2)n1)c1ccccc1Cl (stereo unspecified)	sPLA2-III inh 37, Myeloid diff MLP active (no result: Rtt109 HAT inh, DAGLB inh) | sPLA2 confirm 25 | 535nm interf inactive
COC(=O)[C@@H]1C(c2c(OC)cc(OC)cc2OC)=NO[C@H]1C(=O)OC	sPLA2-III inh 20.2 | sPLA2 confirm inactive | 535nm interf inactive
CCOC(=O)c1c(NC(C)=O)sc2c1CCN(Cc1ccccc1)C2	none
COc1ccc(NC(=O)C(Cl)=C(Cl)Cl)cn1	Myeloid diff MLP inconclusive
Cc1onc(-c2ccccc2)c1C(=O)NN=Cc1cc(Cl)cc(Cl)c1O	sPLA2-III inh 22 (no result: Rtt109 HAT inh, DAGLB inh, Myeloid diff MLP, Cardio protect, ABHD5 PLIN5 PPI) | sPLA2 confirm inactive | 535nm interf 11
Cc1ccc2c(c1)C1CS(=O)(=O)N(CCc3ccccc3)C(=O)N1C2 (stereo unspecified)	sPLA2-III inh 19 (no result: Rtt109 HAT inh, DAGLB inh, Myeloid diff MLP, Cardio protect, ABHD5 PLIN5 PPI) | sPLA2 confirm inactive | 535nm interf inactive
C=CCN=C1NC(c2ccc(F)cc2)C(C(=O)OC)=C(C)N1C (stereo unspecified)	sPLA2-III inh 23 (no result: Rtt109 HAT inh, DAGLB inh, Myeloid diff MLP, Cardio protect, ABHD5 PLIN5 PPI) | sPLA2 confirm inactive | 535nm interf inactive
COc1ccc(N(C(C)C(=O)Nc2ccc(S(=O)(=O)N3CCOCC3)cc2)S(C)(=O)=O)cc1 (stereo unspecified)	none
O=C(CCSCCc1ccccn1)Nc1cc(F)ccc1F	sPLA2-III inh 19 | sPLA2 confirm inactive | 535nm interf inactive
O=C(C[n+]1ccc(/C=N/O)cc1)N1CCCCC1	sPLA2-III inh 22 | sPLA2 confirm inactive | 535nm interf inactive
COc1ccc(CCNC(=O)COc2ccc3c(C)cc(=O)oc3c2)cc1	none
Cc1cc(C)c(NC(=O)C2CCCN(S(=O)(=O)c3c(C)noc3/C=C/N(C)C)C2)c(C)c1 (stereo unspecified)	none
COc1ccc(/C=C2/SC(=S)N(n3c(C)ccc3C)C2=O)cc1	none
CCOc1cc(/C=C/c2ccc3cccc([N+](=O)[O-])c3n2)ccc1O	none
C=CCNC(=S)Nc1ccc(Cl)cc1	none
CCc1ccc(/C=C2\SC(=S)N(CCCC(=O)N(CCO)c3ccccc3)C2=O)cc1	none (no result: Rtt109 HAT inh)
CN(C)c1ccc(/C=N/NC(=O)c2ccn(C)n2)cc1	sPLA2-III inh 20.1 | sPLA2 confirm inactive | 535nm interf inactive
O=C(NNC(=O)c1cc2cc(Br)ccc2oc1=O)c1ccc(O)cc1O	sPLA2-III inh 20.3, Cardio protect 76.8 | sPLA2 confirm 26.2 | 535nm interf inactive
